High-throughput results as filed in PubChem BioAssay.
A selection: hits, their analogues and other compounds. The true share with any hit is near 3.9%.
GDH-TPI inh = inhibits GDH-TPI coupling enzymes, artifact for Mtb FBA screen; inhibition, % at 4.8 µM; 1.2% of 360,000 active; GDH-TPI coupled enzyme counterscreen, NADH absorbance; in the data active means inhibition above about 30%
SARS 3CLpro inh = SARS-CoV 3CLpro protease inhibition; inhibition, % at 6 µM; P0C6X7; AID 1706; 0.14% of 290,000 active; recombinant SARS-CoV 3CLpro, quenched FRET peptide cleavage; in the data active means inhibition above about 12%
BH1578 lux ind = inducers of Vibrio cholerae quorum light production without autoinducers; V. cholerae BH1578 lux reporter, luminescence, 6 h; activation, % at 18.7 µM; 0.16% of 350,000 active; in the data active means activation mostly above about 9.7%, no sharp cut-off
PrPC surface inh = inhibitors of human cell surface prion protein PrPC. P04156. TR-FRET read-out. inhibition, % at 13.8 µM. 0.43% of 370,000 active; in the data active means inhibition above about 24%
Mtb FBA inh = Mtb fructose-bisphosphate aldolase inhibition; AID 588726; inhibition, % at 1 µM; purified M. tuberculosis FBA, fluorescence read-out; 2.3% of 360,000 active; in the data active means inhibition above about 27%
Target sequence (P9WQA3 whole entry, looked up): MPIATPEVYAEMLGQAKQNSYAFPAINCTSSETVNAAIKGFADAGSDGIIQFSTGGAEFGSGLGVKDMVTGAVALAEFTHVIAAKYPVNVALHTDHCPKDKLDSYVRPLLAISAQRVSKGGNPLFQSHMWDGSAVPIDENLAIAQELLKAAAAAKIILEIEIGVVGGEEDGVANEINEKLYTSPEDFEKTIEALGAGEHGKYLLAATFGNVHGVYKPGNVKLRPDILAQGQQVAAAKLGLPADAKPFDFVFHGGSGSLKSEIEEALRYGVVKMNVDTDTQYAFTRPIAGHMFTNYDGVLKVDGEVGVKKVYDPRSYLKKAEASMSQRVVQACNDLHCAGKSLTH
Large screens that a line does not name were inactive; ! = a repeat was not active.

CCN(CC)S(=O)(=O)c1ccc(N2CCN(CCOc3ccc(OC)cc3)CC2)nc1	none
COc1ccc(NC(=O)c2cccc(-n3c(C)ccc3C)c2)c(OC)c1	none
CCOC(=O)[C@]12CCCC=C1N(Cc1ccccc1)C(=O)[C@H](CC(=O)NCc1ccc(C)o1)C2	none (no result: GDH-TPI inh, SARS 3CLpro inh, BH1578 lux ind, Mtb FBA inh)
C[n+]1ccccc1/C=C/c1c(F)cccc1F	GDH-TPI inh 45
COC(=O)c1c(N)n(Cc2ccc(OC)cc2)c2nc3ccccc3nc12	Mtb FBA inh 159.0
COc1ccccc1/C=C1\Oc2cc(OC(=O)N3CCOCC3)ccc2C1=O	none
O=C(O)c1ccc(N/N=C/C=C/c2ccccc2)cc1	GDH-TPI inh 33
Cc1cncc(NCc2ccc3c(c2)OCO3)n1	none (no result: SARS 3CLpro inh)
S=C1Nc2ccccc2CS1	none (no result: SARS 3CLpro inh)
Cc1ccc(/C=N/NC(=O)c2nnn(-c3nonc3N)c2-c2ccc3c(c2)OCO3)s1	GDH-TPI inh 47
COc1ccc(CCN2C(=O)C(Oc3ccccc3C)C2c2ccc3c(c2)OCO3)cc1 (stereo not drawn)	none
O=C(N/N=C/c1ccc[nH]1)c1cc2ccccc2cc1O	GDH-TPI inh 37
CC1=CS/C(=C(/C#N)C(=O)N2CCCCC2)N1c1ccccc1	GDH-TPI inh 45 (no result: BH1578 lux ind)
CC(C)C(C(=O)OCC(=O)c1ccccc1)N1C(=O)C2C3C=CC(C3)C2C1=O (stereo not drawn)	none
Cc1cc2oc(=O)cc(Cn3nnc(-c4ccc(Cl)cc4)n3)c2cc1C(C)C	none (no result: GDH-TPI inh, BH1578 lux ind, PrPC surface inh, Mtb FBA inh)
Cn1c(Cc2ccc(Cl)cc2)nnc1SCC(=O)NC1CC1	none
Cc1cc(C)c2[nH]c(=O)c(CN(Cc3cccnc3)C(=S)NCCCN(C)C)cc2c1	none
COc1ccccc1C1C=C(c2ccc(Cl)cc2)Nc2nc(NS(C)(=O)=O)nn21 (stereo not drawn)	none (no result: GDH-TPI inh, BH1578 lux ind, PrPC surface inh, Mtb FBA inh)
Cn1cc(C(=O)C(=O)NC2CCCCC2)c2ccccc21	BH1578 lux ind 80
CC(=O)Nc1ccc(C2=NN(c3ccccc3)C(c3cccs3)C2)cc1 (stereo not drawn)	Mtb FBA inh 189
CC(C)(C)OC(=O)N1CCC[C@H]1C(=O)N/N=C/c1ccc2nccnc2c1	none
COc1ccc(C2/C(=C(/O)c3ccccc3)C(=O)C(=O)N2c2ccccn2)c(OC)c1 (stereo not drawn)	GDH-TPI inh 31
COc1cc2cc(C(=O)NCCc3ccccc3)[nH]c2cc1OC	Mtb FBA inh 160
COc1cc2cc(C(=O)Nc3ccc4c(c3)OCCO4)[nH]c2cc1OC	GDH-TPI inh 36
CCc1nn2c(N)c(/C=C3\C=Nc4ccccc43)c(=O)nc2s1	GDH-TPI inh 33!
CN1CCSc2ccc(C(=O)NCc3cccc(F)c3)cc21	Mtb FBA inh 113
O=[N+]([O-])c1cccc(S(=O)(=O)[N-]c2nc3ccccc3nc2-n2cc[n+](Cc3ccccc3)c2)c1	none
CCN(CC)CCCNC(=O)c1cc2c(-c3ccc(Cl)cc3)nn(C)c2s1	none
C=C1C(=O)O[C@H]2[C@H]1[C@H](OC(=O)CC(=O)O[C@@H]1C[C@@H](C)[C@@H]3C=CC(=O)[C@@]3(C)[C@H]3OC(=O)C(=C)[C@H]13)C[C@@H](C)[C@H]1C=CC(=O)[C@]12C	none (no result: SARS 3CLpro inh)
Cc1c(Cc2ccccc2)c(=O)oc2c(C)c(OC(C)C(=O)NCC3CCC(C(=O)O)CC3)ccc12 (stereo not drawn)	none
COc1ccc(C2CC(C(C)(C)C)=NN2c2ccc(S(N)(=O)=O)cc2)cc1 (stereo not drawn)	none (no result: SARS 3CLpro inh)
COc1ccc2cc3cc(C(=O)NCCCN4CCC(C)CC4)oc3nc2c1	GDH-TPI inh 32, Mtb FBA inh active (no result: PrPC surface inh)
O=C(N/N=C/c1ccc[nH]1)c1sc2ccccc2c1Cl	GDH-TPI inh 38
CN(Cc1c(O)ccc2c1oc(=O)c1ccccc12)C1CCCCC1	none
Cc1ccc(-c2cc(C(=O)Nc3sc4c(c3C(=O)NCc3ccco3)CCC4)[nH]n2)c(O)c1	none
COc1cccc(-c2cc(C(=O)N3CCCCC3C)no2)c1 (stereo not drawn)	none
C=C(C)CSc1nc2ccccc2c(=O)n1-c1c(C)n(C)n(-c2ccccc2)c1=O	none
COCCOC(=O)c1c(N)n(Cc2ccc(OC)cc2)c2nc3ccccc3nc12	Mtb FBA inh 171.3
COc1ccc(CCNC(=O)CCS(=O)(=O)Cc2ccccc2C)cc1OC	none
Cc1ccc(NC(=S)C2=C(O)c3ccccc3N(C)S2(=O)=O)cc1	GDH-TPI inh 38.4
Clc1ccc2c(c1)C1OCCC1C(c1ccco1)N2 (stereo not drawn)	Mtb FBA inh 69
COCCCn1c(=N)c(C(=O)NCC2CCCO2)cc2c(=O)n3ccccc3nc21 (stereo not drawn)	Mtb FBA inh active
Cc1cc(Br)c(NC(=O)CCNC(=O)OCc2ccccc2)cc1C	none
CCCS(=O)(=O)NC(=O)C1(C)CCCN(C(=O)c2ccccc2F)C1 (stereo not drawn)	none (no result: SARS 3CLpro inh)
N#Cc1nc(COc2ccc(F)cc2)oc1N1CCCC1	none (no result: BH1578 lux ind)
O=C(N/N=C/c1ccc2c(c1)OCO2)c1ccc(NS(=O)(=O)c2cccs2)cc1	GDH-TPI inh 33
Oc1[nH]c2ccc(Br)cc2c1N=NC(=S)NCC1CCCO1 (stereo not drawn)	GDH-TPI inh 36.2
COc1ccc2[nH]c3c(=O)n(CCN4CCOCC4)cnc3c2c1	GDH-TPI inh 30.9, Mtb FBA inh 151.6
CC(=O)/C(N=Nc1ccc(C(=O)O)cc1[N+](=O)[O-])=C(\C)O	GDH-TPI inh 69
O=C(N/N=C/c1c(O)n(-c2ccccc2)c(=O)[nH]c1=O)c1ccncc1	GDH-TPI inh 31
CC(=O)N1N=C(c2ccc(C)o2)CC1c1ccc(F)cc1 (stereo not drawn)	GDH-TPI inh 71
COc1ccc(NC(=O)CN(C)C(=O)c2ccc(NS(=O)(=O)c3ccc4[nH]c(=O)[nH]c4c3)cc2)cc1	none (no result: SARS 3CLpro inh)
N#Cc1nc(COc2ccccc2Cl)oc1NCc1ccco1	none
Cc1ccc2cc(CN(c3cccc(C)c3C)S(=O)(=O)c3ccccc3)c(=O)[nH]c2c1	none
O=C(O)Cc1ccc(C(=O)c2cccs2)s1	GDH-TPI inh 37.5
CCCc1n(CC)c2ccccc2[n+]1CC(O)COC1CCCCC1 (stereo not drawn)	none
C/C(=N\OC(=O)c1ccc(Br)cc1)c1ccccn1	GDH-TPI inh 31
COc1ccc(/C=C(/NC(=O)c2ccccc2)C(=O)N/N=C/c2ccncc2)cc1	GDH-TPI inh 35.0
CCC(c1nnnn1-c1c(C)cccc1C)N1CCN(CCN2CCOCC2)CC1 (stereo not drawn)	none (no result: GDH-TPI inh, SARS 3CLpro inh, BH1578 lux ind, Mtb FBA inh)
CCCCc1cc(=O)oc2c(CN(C)C)c(O)ccc12	none (no result: Mtb FBA inh)
Cc1ccc(Nc2nc(N)nc(N)c2N=O)cc1Cl	none (no result: GDH-TPI inh, SARS 3CLpro inh, BH1578 lux ind, Mtb FBA inh)
N#Cc1nc(-c2ccc(F)cc2)oc1N1CCCC1	Mtb FBA inh 112.8
COC(=O)c1ccc(C=NNC(=O)c2cc(-c3ccc(C)c(C)c3)n[nH]2)cc1	none (no result: GDH-TPI inh, SARS 3CLpro inh, BH1578 lux ind, Mtb FBA inh)
O=C(/C=C/c1ccco1)Nc1ccccn1	GDH-TPI inh 72.8
CCCCNC(=O)c1c(C)cc(=O)oc1C	GDH-TPI inh 33
CCOC(=O)Nc1ccc2c(c1)[C@]1(CC(=O)N(CC(C)C)C1c1ccccc1)C(=O)N2C (stereo partly drawn)	none (no result: GDH-TPI inh, SARS 3CLpro inh, BH1578 lux ind, Mtb FBA inh)
CC(=O)c1cccc(NC(=O)CN2C(=O)C(=O)N(Cc3ccco3)C2=O)c1	none (no result: SARS 3CLpro inh)
Cc1ccccc1N1Cc2ccccc2C1	none
Cc1cc(N(CCCl)CCCl)ccc1/C=N/NC(=O)c1ccco1	GDH-TPI inh 49.3
CCOCCCn1c(=N)c(C(N)=S)cc2c(=O)n3cccc(C)c3nc21	Mtb FBA inh 77
C=CCN=C1S/C(=C\N(C)C)C(=O)N1S(=O)(=O)c1ccc(C)cc1	GDH-TPI inh 36.1 (no result: SARS 3CLpro inh)
N#Cc1nc(-c2ccccc2)oc1NCC1CCCO1 (stereo not drawn)	Mtb FBA inh 171
Cc1ccc(-c2cc(-c3ccc(F)cc3)nc(N)c2C#N)o1	Mtb FBA inh 155
